Counter-ions that a name gives are not always drawn.
system: Saccharomyces cerevisiae BY4741 SeMeCo community; assay: z-score of subpopulation abundance vs DMSO median, subpopulation auxotrophic for H; higher = larger share of this subpopulation than in DMSO controls; details: 10 µM; 24 h; SM minimal medium; subpopulation (auxotrophy): H
Method: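 Fluorescent four-plasmid SeMeCo (self-establishing metabolically cooperating S. cerevisiae BY4741 community; plasmids pH-mRuby2, pL-mWasabi, pU-eCFP, pM-TagRFP657) was grown 24 h in minimal SM medium with each Selleck FDA-approved drug at 10 µM in 384-well plates. Cells were fixed and imaged by high-content confocal microscopy. For each auxotrophic subpopulation (and the prototroph), a z-score gives the deviation from the DMSO vehicle-control population median.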

| SMILES | z-score of subpopulation abundance |
| --- | --- |
| O=C(O)CCC(=O)Nc1ccc(S(=O)(=O)Nc2nccs2)cc1 [Succinylsulfathiazole] | -1.14 |
| CC(C)c1nc(N(C)S(C)(=O)=O)nc(-c2ccc(F)cc2)c1/C=C/[C@@H](O)C[C@@H](O)CC(=O)O [Rosuvastatin] | 4.84 |
| Cc1nc(C)c(Cl)c(O)c1Cl [Clopidol] | 0.6 |
| CCCN1CCCC[C@H]1C(=O)Nc1c(C)cccc1C [Ropivacaine] | -0.64 |
| C=CC1=C(C(=O)O)N2C(=O)[C@@H](NC(=O)/C(=N\OCC(=O)O)c3csc(N)n3)[C@H]2SC1 [Cefixime] | -0.5 |
| CN1CCC[C@@H]1Cc1c[nH]c2ccc(CCS(=O)(=O)c3ccccc3)cc12 [Eletriptan HBr] | 0.1 |
| CN(C)CCc1c[nH]c2ccc(Cn3cncn3)cc12 [Rizatriptan Benzoate] | 0.25 |
| CC1(C)S[C@@H]2[C@H](NC(=O)[C@H](N)c3ccccc3)C(=O)N2[C@H]1C(=O)O [Ampicillin Trihydrate] | 0.41 |
| CN1CC2c3ccccc3Oc3ccc(Cl)cc3C2C1 (stereo not given) [Asenapine maleate] | -0.64 |
| CCOc1ccc2nc3cc(N)ccc3c(N)c2c1 [Ethacridine lactate monohydrate] | 4.4 |
| CC(=O)OCC1=C(C(=O)O)N2C(=O)[C@@H](NC(=O)Cc3cccs3)[C@H]2SC1 [Cephalothin] | 0.18 |
| CC1=C(C(=O)O)N2C(=O)[C@@H](NC(=O)[C@H](N)c3ccccc3)[C@H]2SC1 [Cephalexin] | 0.56 |
| CN(C)CCc1c[nH]c2ccc(CS(=O)(=O)N3CCCC3)cc12 [Almotriptan Malate] | -0.37 |
| C[C@H]1c2cccc(O)c2C(O)=C2C(=O)[C@]3(O)C(O)=C(C(N)=O)C(=O)[C@@H](N(C)C)[C@@H]3[C@@H](O)[C@@H]21 [Doxycycline] | -0.79 |
| CCOC(=O)c1ccc(N)cc1 [Benzocaine] | 0.27 |
| NC(=O)Cc1cccc(C(=O)c2ccccc2)c1N [Nepafenac] | -0.38 |
| COc1cc(N)c(Cl)cc1C(=O)NC1CCN(CCCOc2ccc(F)cc2)CC1OC (stereo not given) [Cisapride] | -0.08 |
| Oc1c(Cl)cc(Cl)cc1Sc1cc(Cl)cc(Cl)c1O [Bithionol] | 6 |
| C1CCN2C[C@@H]3C[C@@H](CN4CCCC[C@@H]34)[C@H]2C1 [(-)-Sparteine Sulfate] | 1.38 |
| COCCOC(=O)C1=C(C)NC(C)=C(C(=O)OC(C)C)C1c1cccc([N+](=O)[O-])c1 (stereo not given) [Nimodipine] | -0.5 |

| SMILES | z-score of subpopulation abundance |
| --- | --- |
| CN[C@@H]1[C@@H](O[C@H]2O[C@H](CO)[C@@H](N)[C@H](O)[C@H]2O)OC2C[C@@H](N)[C@@H](O[C@H]3[C@H](O)[C@@H](O)[C@H](N)C[C@@H]3N)OC2[C@@H]1O (stereo not given in full) [Apramycin Sulfate] | -0.41 |
| CO[C@H]1C[C@@H]2CC[C@@H](C)[C@@](O)(O2)C(=O)C(=O)N2CCCC[C@H]2C(=O)O[C@H]([C@H](C)C[C@@H]2CC[C@@H](OCCO)[C@H](OC)C2)CC(=O)[C@H](C)/C=C(\C)[C@@H](O)[C@@H](OC)C(=O)[C@H](C)C[C@H](C)/C=C/C=C/C=C/1C [Everolimus (RAD001)] | 15.9 |
| CC[C@H](C)C(=O)O[C@H]1C[C@H](O)C=C2C=C[C@H](C)[C@H](CC[C@@H](O)C[C@@H](O)CC(=O)O)[C@H]21 [Pravastatin sodium] | 0.31 |
| CC/C(=C(\c1ccccc1)c1ccc(OCCN(C)C)cc1)c1ccccc1 [Tamoxifen Citrate] | 1.16 |
| C[C@@H](O)[C@H]1C(=O)N2C(C(=O)O)=C(SCCNC=N)C[C@H]12 [Imipenem] | 0.19 |
| CCCN[C@H]1CCc2nc(N)sc2C1 [Pramipexole] | -0.21 |
| COc1ccnc(C[S+]([O-])c2nc3cc(OC(F)F)ccc3[nH]2)c1OC (stereo not given) [Pantoprazole] | 1.49 |
| Fc1ccc([C@@H]2CCNC[C@H]2COc2ccc3c(c2)OCO3)cc1 [Paroxetine mesylate] | -0.34 |
| CCCOc1ccc2[nH]c(NC(=O)OC)nc2c1 [Oxibendazole] | 0.1 |
| O=C(c1ccc(OCCN2CCCCC2)cc1)c1c(-c2ccc(O)cc2)sc2cc(O)ccc12 [Raloxifene] | 1.48 |
| NC12CC3CC(CC(C3)C1)C2 [Amantadine HCl] | -0.11 |
| O=C(Cn1cnnn1)N[C@@H]1C(=O)N2C(C(=O)O)=C(CSc3nncs3)CS[C@H]12 [Ceftezole sodium] | -0.94 |
| Oc1c(I)cc(Cl)c2cccnc12 [Clioquinol] | 9.23 |
| CCN1CCC[C@H]1CNC(=O)c1cc(S(N)(=O)=O)ccc1OC [Levosulpiride] | -0.73 |
| NC1CCN(c2nc3c(cc2F)c(=O)c(C(=O)O)cn3-c2ccc(F)cc2F)C1 (stereo not given) [Tosufloxacin p-Toluenesulfonate Hydrate] | 0.41 |
| NS(=O)(=O)Cc1noc2ccccc12 [Zonisamide] | 0.46 |
| N#C/C(=C1/SC[C@@H](c2ccc(Cl)cc2Cl)S1)n1ccnc1 [Luliconazole] | 18.4 |
| O=C(O)c1ccccc1O [Salicylic acid] | -0.17 |
| OC[C@H]1O[C@H](OCC2O[C@@H](O)[C@H](O)[C@@H](O)[C@@H]2O)[C@H](O)[C@@H](O)[C@H]1O (stereo not given in full) [Melibiose] | -0.36 |
| O=C1c2c(O)ccc(O)c2C(=O)c2c(NCCNCCO)ccc(NCCNCCO)c21 [Mitoxantrone 2HCl] | 21.2 |

Source: the supplement of paper PMC8975748
